Results filed as inconclusive are left out. Calls of active or inactive are those of the source. The call rests on the fitted dose curve; in most records, active means well fitted curve in the direction sought with a large enough effect; inconclusive means small, poorly fitted or top-dose-only effect, or another doubt; inactive means no such curve, though single readings can be large; an effect the other way counts as inactive or inconclusive.
Key:
MCC-13 = experiment: qHTS assay to identify novel small-molecules to repurpose for Merkel cell carcinoma treatment (AID 1296009); conditions: MCC and control cell lines, CellTiter-Glo viability, 72 h; series mostly up to 46 µM; further: nearly all actives have a fitted effect of over 60% in size
Method in brief: (§1)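 After compound transfer in DMSO, plates were kept 72 hr at 37 degree celsius. Luminescent ATP signal from CellTiter-Glo served as viability measure, normalized against DMSO and no-cell controls.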

MCC-26 = experiment: as above; conditions: MCC and control cell lines, CellTiter-Glo viability, 72 h; series mostly up to 46 µM
Method in brief: as §1

MKL-1 = experiment: as above; conditions: MCC and control cell lines, CellTiter-Glo viability, 72 h; series mostly up to 46 µM
Method in brief: as §1

MKL-2 = experiment: as above; conditions: MCC and control cell lines, CellTiter-Glo viability, 72 h; series mostly up to 46 µM
Method in brief: as §1

UISO = experiment: as above; conditions: MCC and control cell lines, CellTiter-Glo viability, 72 h; series mostly up to 46 µM
Method in brief: as §1

WaGa = experiment: as above; conditions: MCC and control cell lines, CellTiter-Glo viability, 72 h; series mostly up to 46 µM
Method in brief: as §1

C33A = experiment: Primary qHTS to identify gynecologic anti-cancer compounds using libraries of approved drugs and bioactive compounds (AID 1345084); conditions: Gynecologic cancer cell panel viability, ATPlite luminescence, 48 h; series mostly up to 57.5 µM; further: nearly all actives have a fitted effect of over 55% in size
Method in brief: (§2)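 Five-point cytotoxicity, 48 h drug exposure at 37 C, 5% CO2, on cells seeded 16 h beforehand. ATP content read by ATPlite luminescence.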

CAOV3 = experiment: as above; conditions: Gynecologic cancer cell panel viability, ATPlite luminescence, 48 h; series mostly up to 57.5 µM
Method in brief: as §2

CASKI = experiment: as above; conditions: Gynecologic cancer cell panel viability, ATPlite luminescence, 48 h; series mostly up to 57.5 µM
Method in brief: as §2

Measured: Potency

CN(C)C(=O)Nc1ccc(Cl)c(Cl)c1
inactive: all assays above

Cc1cc(-c2ccccc2)nnc1NCCN1CCOCC1
inactive: all assays above

CCOC(=O)[C@H](CCc1ccccc1)N[C@@H](C)C(=O)N1[C@H](C(=O)O)C[C@@H]2CCC[C@@H]21
inactive: all assays above

CC(C)Cn1cnc2c1c(=O)n(C)c(=O)n2C
inactive: all assays above

O=C(O)Cc1csc(-c2ccc(Cl)cc2)n1
inactive: all assays above

CCC(Cc1c(I)cc(I)c(N)c1I)C(=O)O (stereo not given)
inactive: all assays above

COc1cc(NS(=O)(=O)c2ccc(N)cc2)ncn1
inactive: all assays above

NC(=S)N/N=C/c1cccnc1
inactive: all assays above

O=C(O)P(=O)(O)O
inactive: all assays above

CCCCCCCCCCCCCCCCO
inactive: all assays above

COc1cc(C(=S)N2CCOCC2)ccc1O
inactive: all assays above

NS(=O)(=O)c1cc(C(=O)O)cc(N2CCCC2)c1Oc1ccccc1
inactive: all assays above

N#CCC(=O)NN
inactive: all assays above

Cc1c(-c2ccccc2)oc2c(C(=O)OCCN3CCCCC3)cccc2c1=O
inactive: all assays above

COc1cc(C(=O)NCc2ccc(OCCN(C)C)cc2)cc(OC)c1OC
inactive: all assays above

FC(F)(F)C(F)(F)C(F)(F)C(F)(F)C(F)(F)C(F)(F)C(F)(F)C(F)(F)Br
inactive: all assays above

CCC1NC(=O)c2cc(S(N)(=O)=O)c(Cl)cc2N1 (stereo not given)
inactive: all assays above

CC(C)(C)CC(C)(C)c1ccc(O)c(-n2nc3ccccc3n2)c1
inactive: all assays above

O=C1OC2(c3ccccc31)c1cc(Br)c(O)c(Br)c1Oc1c2cc(Br)c(O)c1Br
inactive: all assays above

CCCCN1C[C@H](O)[C@@H](O)[C@H](O)[C@H]1CO
inactive: all assays above

CCCCCCCCCCCCCCC[C@H](O)[C@@H](N)CO
inactive: all assays above

CCOc1ccccc1OCCN[C@H](C)Cc1ccc(OC)c(S(N)(=O)=O)c1
inactive: all assays above

Cc1ccc(S(=O)(=O)NC(=O)NC2CCCC2)cc1
inactive: all assays above

CC1CCc2c(N3CCC(O)CC3)c(F)cc3c(=O)c(C(=O)O)cn1c23 (stereo not given)
inactive: all assays above

O=C1c2cccc3c2[C@H](CCC3)CN1[C@@H]1CN2CCC1CC2
inactive: all assays above

CC[N+](C)(CC)CCOC(=O)C(O)(c1ccccc1)C1CCCCC1 (stereo not given)
inactive: all assays above

CO[C@]12C[C@@H](COC(=O)c3cncc(Br)c3)CN(C)[C@@H]1Cc1cn(C)c3cccc2c13
inactive: all assays above

COc1ccc(C(=O)c2ccccc2O)c(O)c1
inactive: all assays above

CNCCc1ccccn1
inactive: all assays above

COP(=O)(OC)OC(c1ccc(Cl)cc1)P(=O)(OC)OC (stereo not given)
inactive: all assays above

CCCCC(CC)COC(=O)c1ccc(N(C)C)cc1 (stereo not given)
inactive: all assays above

CC(C)Cc1ccc(CC(=O)O)cc1
inactive: all assays above

O=C(Nc1ccc([N+](=O)[O-])cc1)Nc1ccc([N+](=O)[O-])cc1
inactive: all assays above

OC1C(O)C(O)C(O)C(O)C1O (stereo not given)
inactive: all assays above

CCCCCCCC/C=C\CCCCCCCCN
inactive: all assays above

CC(=O)NC(=O)c1ccccc1O
inactive: all assays above

O=C1C(O)=C(O)C(=O)C(O)=C1O
inactive: all assays above

COc1ccc2c(c1)c1c3n2CCN(C)C3=NCC1
inactive: all assays above

Clc1cccc(C(c2ccc3nc[nH]c3c2)n2ccnc2)c1 (stereo not given)
inactive: all assays above

CC(C)Nc1cccnc1N1CCN(C(=O)c2cc3cc(NS(C)(=O)=O)ccc3[nH]2)CC1
inactive: all assays above

CC(C(=O)O)c1cccc(Oc2ccccc2)c1 (stereo not given)
inactive: all assays above

Cc1cccc(C)c1NC(=O)CN1CCCCCC1
inactive: all assays above

CCCCCCCCCCCCCCCC(=O)O
inactive: all assays above

Cc1ncc(CO)c(C=O)c1O
inactive: all assays above

C#C[C@]1(O)CC[C@H]2[C@@H]3CCC4=Cc5oncc5C[C@]4(C)[C@H]3CC[C@@]21C
inactive: all assays above

Nc1ccc(S(=O)(=O)NCc2ccccc2)cc1
inactive: all assays above

OCc1ccccn1
inactive: all assays above

COC(=O)C(c1ccccc1Cl)N1CCc2sccc2C1 (stereo not given)
inactive: all assays above

NS(=O)(=O)c1ccc(Cl)c(S(N)(=O)=O)c1
not listed: CAOV3
inactive: all other assays above
